An excerpt weighted towards active compounds, which were near 3.9% of everything screened.
CCHF vOTU inh-1 – CCHFV vOTU protease inhibition | Pep-AMC fluorescence | inhibition, % at 11.5 µM | actives 0.55% (n = 370,000) | AID 651958; note: 0% = vehicle wells with enzyme and 100% = no enzyme wells
BH1578 lux ind – inducers of Vibrio cholerae quorum light production without autoinducers. V. cholerae BH1578 lux reporter, luminescence, 6 h. activation, % at 18.7 µM. actives 0.16% (n = 350,000); in the data active = activation mostly above about 9.7%, no sharp cut-off
GDH-TPI counter – inhibits GDH-TPI coupling enzymes, artifact for Mtb FBA screen. GDH-TPI coupled enzyme counterscreen, NADH absorbance. inhibition, % at 4.8 µM. actives 1.2% (n = 360,000). AID 588335;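 note: 0% = DMSO wells and 100% = wells lacking the enzyme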
FBA Mtb inh – Mtb fructose-bisphosphate aldolase inhibition. P9WQA3. inhibition, % at 1 µM. AID 588726. purified M. tuberculosis FBA, fluorescence read-out. actives 2.3% (n = 360,000); in the data active = inhibition above about 27%;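 note: 0% = vehicle and 100% = reference inhibitor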
Target sequence (P9WQA3 whole entry, looked up): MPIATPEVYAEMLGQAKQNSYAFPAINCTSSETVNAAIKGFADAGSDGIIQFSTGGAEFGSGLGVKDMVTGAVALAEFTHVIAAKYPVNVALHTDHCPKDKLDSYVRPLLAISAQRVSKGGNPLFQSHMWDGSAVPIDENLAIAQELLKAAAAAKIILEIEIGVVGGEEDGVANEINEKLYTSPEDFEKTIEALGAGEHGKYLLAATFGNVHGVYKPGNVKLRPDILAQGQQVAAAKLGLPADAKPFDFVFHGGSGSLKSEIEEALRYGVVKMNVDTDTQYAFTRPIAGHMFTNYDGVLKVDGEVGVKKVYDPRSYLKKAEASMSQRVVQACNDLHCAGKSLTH
CCHF vOTU inh-2 – confirmation of CCHF virus vOTU protease inhibitors. shares compounds with CCHF vOTU inh-1. Recombinant CCHFV vOTU, Pep-AMC fluorescence. inhibition, % at 11.5 µM. actives 17% (n = 1,900). AID 686976
* hit, by the source's call; i = inactive; nt = no result given. Cut-off read from the data, not from the text of the source, unless noted: active = inhibition above about 30%; inactive = the rest.

SMILES	CCHF vOTU inh-1	BH1578 lux ind	GDH-TPI counter	FBA Mtb inh	CCHF vOTU inh-2
CCOC(=O)C1CCCN(C2=C(NS(=O)(=O)c3ccc(Br)cc3)C(=O)c3ccccc3C2=O)C1 (stereo not given)	76.2*	i	9.6	-2.5	12.9
COC(=O)[C@]12C[C@H](CC(=O)N3CCN(C(=O)c4ccco4)CC3)C(=O)N(Cc3ccco3)C1=C[C@H](C(C)C)O[C@@H]2C1CC1	20.1	nt	nt	nt	nt
O=C(CNc1cccc2ccccc12)N/N=C/C(Br)=C/c1ccccc1	82.4*	0.9	25.0	2.6	-13.4
CC(=O)Nc1ccc(NC(=O)C2(C)Cc3c(-c4cccc(C(F)(F)F)c4)ccnc3O2)cc1 (stereo not given)	2.3	-0.5	0.0	1.1	nt
COC1=C(N)C(=O)c2nc(C)ccc2C1=O	54.8*	i	7.8	0.8	107.4*
COc1cccc(C2=Nc3cccc4cccc(c34)N2)c1	29.9*	i	8.2	-7.1	-20.8
CCN(CC)c1ccc(/C=N/NC(=O)c2c(Cl)cnn2C)c(O)c1	36.1*	-0.2	16.6	8.4	-11.0
Cc1c(C)[n+](=O)c(-c2ccco2)c(C)n1[O-]	3.7	-0.3	13.1	-0.3	nt
COc1ccc(CNC(=O)CC23CC4CC(CC(C4)C2)C3)cc1	13.0	0.6	0.0	5.8	nt
CC(=O)O[C@@H]1C=C[C@@H](C#Cc2ccc(C(C)(C)C)cc2)O[C@@H]1COC(=O)Nc1ccccc1	33.6*	nt	nt	nt	-7.7
C=CC[C@@H](CC(=O)N[C@H](CO)Cc1ccccc1)C(=O)N[C@@H](COC(=O)[C@@H](CC=C)CC(=O)OC(C)(C)C)Cc1c[nH]c2ccccc12	31.0*	i	7.4	3.8	-10.8
CCC(=O)NC1=C(Cl)C(=O)C(NC(=O)CC)=C(Cl)C1=O	97.0*	0.7	13.2	-0.7	8.9
CC(C)CCn1c(N)c(C(=O)NCc2cccs2)c2nc3ccccc3nc21	nt	-0.2	-3.8	2.3	nt
CN(CC(=O)Nc1ccc(F)cc1)C(=O)COC(=O)c1ccccc1	29.9*	i	-7.9	1.1	-2.1
Cc1cc(C)c(NC(=O)CSc2nc3ncc(Br)cc3[nH]2)c(Cl)c1	20.5	i	7.6	3.8	nt
CC(=O)NCC(=O)OC(C)C(=O)Nc1ccc(C(C)=O)cc1 (stereo not given)	37.7*	3.0	6.1	0.7	-20.1
O=C(Nc1cccc(Cl)c1)N1CCC(CO)(CCOc2ccccc2)CC1	10.9	-0.6	9.9	-0.3	nt
CC(Oc1ccc2c3c(c(=O)oc2c1)CCC3)C(=O)NCCN1CCOCC1 (stereo not given)	1.3	2.2	8.6	14.1	nt
CC(C)(C)OC(=O)N1CCCC(C(=O)Nc2cccc(C(=O)NCCCc3ccccc3)c2)C1 (stereo not given)	31.3*	-1.8	1.9	-0.1	1.0
NC(=S)N=Nc1c(O)cc(O)c2[nH]c(=O)ccc12	86.7*	nt	37.2*	-4.2	89.7*
COc1ccc(Br)cc1S(=O)(=O)N1CCOCC1	12.2	i	3.1	4.9	nt
CC(=O)NC1=C(N(C)C2CCS(=O)(=O)C2)C(=O)c2ccccc2C1=O (stereo not given)	61.3*	-0.1	2.2	0.8	71.2*
CNC(=O)c1ccc(S(=O)(=O)c2ccc(Cl)cc2)c(NC(C)=O)c1	-10.8	i	2.1	-0.4	nt
O=C1C(N2CCOCC2)=C(n2nnc3ccccc32)C(=O)c2ccccc21	103.7*	i	13.7	0.7	97.8*
CC(CCN1CCC(CN2C(=S)NCC2Cc2ccccc2)CC1)c1ccccc1 (stereo not given)	4.3	-1.4	-5.2	-2.0	nt
SMILES	CCHF vOTU inh-1	BH1578 lux ind	GDH-TPI counter	FBA Mtb inh	CCHF vOTU inh-2
O=C1C=C(Nc2ccccc2O)c2ccccc2C1=O	97.1*	i	10.2	-3.6	73.5*
COc1ccc(NC(=O)C2=CC(c3ccco3)=NS(=O)(=O)N2C)cc1OC	16.7	-0.2	26.7	-1.3	nt
O=C(O)c1ccc(-n2nnnc2Oc2cccc3cccnc23)cc1	13.4	-0.4	9.5	-1.0	nt
O=C(Nc1cccc2ccccc12)C1CCN(C(=O)NCc2ccccc2)CC1	34.6*	1.3	2.3	1.4	3.8
O=C(Cc1ccc(Br)cc1)N1CCc2ccccc2C1	-3.5	6.4	2.5	0.0	nt
Cc1c(OCC(=O)NCC(O)c2ccccc2)ccc2c3c(c(=O)oc12)CCC3 (stereo not given)	12.5	-0.1	7.4	14.9	nt
C/C(=N\NC(=O)C(c1ccncc1)N1CCOCC1)c1ccc(Br)cc1 (stereo not given)	-12.0	-0.6	5.9	3.6	nt
O=C(O)CC1S/C(=N/N=C/c2ccc(-c3ccc(Cl)cc3[N+](=O)[O-])o2)NC1=O (stereo not given)	36.0*	-0.3	32.5*	-3.4	15.2
O=C(Cn1nnc(-c2cccc(C(F)(F)F)c2)n1)NNS(=O)(=O)c1cccc(C(F)(F)F)c1	32.2*	i	-2.9	0.5	-5.5
CCC1Sc2ccc(S(=O)(=O)CCC(=O)Nc3ccc(OC(F)(F)F)cc3)cc2NC1=O (stereo not given)	39.3*	-0.4	1.9	-2.3	8.4
C[C@@H]1CN([C@H](C)CO)C(=O)c2cc(Br)cnc2O[C@H]1CN(C)C(=O)c1ccccc1	33.6*	-0.4	7.5	0.2	-19.5
COc1ccc(-c2cc(=O)[nH][nH]2)cc1OC	60.1*	i	3.0	3.4	-19.4
O=C(NCc1cccs1)c1cc2c(s1)CS(=O)(=O)C2	5.8	1.6	2.0	0.3	nt
Cc1c(C(=O)O)cccc1-c1ccc(C=O)o1	36.4*	i	21.6	4.3	-18.9
CN1/C(=C\C=O)C(C)(C)c2ccccc21	15.2	i	28.8	1.0	nt
Cc1csc2ncc(C(=O)Nc3ccccc3Cl)c(=O)n12	-3.7	-0.3	4.3	2.0	nt
CCOC(=O)C1=C(C)Nc2nc(C)nn2C1c1ccc(OC)c(OC)c1 (stereo not given)	-6.5	-0.2	3.0	-2.0	nt
CC(Sc1nnc(NC2CCCCC2)s1)C(=O)N1CCOCC1 (stereo not given)	14.3	i	5.8	2.2	nt
O=C(O)C1=CCC(c2ccc(Cl)c(Cl)c2)N(S(=O)(=O)c2ccc(F)cc2)C1c1cccc(F)c1 (stereo not given)	36.6*	nt	nt	nt	-10.5
Cc1ccc2c(c1)C(=O)C(=O)N2c1ccc(C(F)(F)F)cc1	29.7*	-1.0	-11.3	1.9	-8.9
O=C(N/N=C/C=C/c1cccc([N+](=O)[O-])c1)c1ccncc1	1.0	-0.6	-13.8	-0.6	nt
CCCC[C@@H]1C=C(C(=O)O)[C@H](c2ccc(CC)cc2)N1S(=O)(=O)c1ccc(C)cc1	30.0*	i	13.5	1.9	21.2
C=CCC[C@H](Cc1ccc(F)cc1)C(=O)OC[C@@H](Cc1c[nH]c2ccccc12)NC(=O)[C@@H](CC=C)CC(=O)N(CCO)Cc1ccccc1	32.1*	2.8	12.6	0.3	7.9

Compound activity from PubChem BioAssay.
